Data: the supplement of paper PMC10849652
Of roughly 8,800 targets only a part is listed; those with a hit were picked by preference. About 0.5% of all pairs of compound and target were hits. Unmarked numbers belong to inactive results.

How the values were obtained:
Test in all cases: log2 fold change, soluble protein after heating vs DMSO (PISA); higher = thermal stabilisation; K562 lysate, 10 uM; active = over 0.2 and 3.5 SD of the protein, either way, in both replicates (recomputed)
ibrutinib = compound: C=CC(=O)N1CCC[C@@H](n2nc(-c3ccc(Oc4ccccc4)cc3)c3c(N)ncnc32)C1 [ibrutinib]
How it was run: (§1)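 A 30 min treatment with 10 μM compound was applied to crude K562 extract at 1 mg/mL protein in PBS pH 7.4 with 1 mM MgCl2. Heating for 3 min spanned 48°C-58°C, after which aliquots were pooled, adjusted to 0.5% NP-40 at 4°C and spun at 21,000xg for 90 min. TMTpro 16plex LC-MS/MS of the supernatant, with channel sums equalised, gave values recorded as log-two fold change in thermal stability against solvent controls, from duplicates.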

[1] = compound: CC(=O)c1cnc2ccc(-c3cc(Cl)c(O)c(Cl)c3)nc2c1N[C@H]1CC[C@H](CN(C)C)CC1
How it was run: as §1

ralimetinib = compound: CC(C)(C)Cn1c(N)nc2ccc(-c3[nH]c(C(C)(C)C)nc3-c3ccc(F)cc3)nc21 [ralimetinib]
How it was run: as §1

[2] = compound: CC(C)(O)CC(=O)NCCn1ccc2ncnc(Nc3ccc(Oc4cccc(C(F)(F)F)c4)c(Cl)c3)c21
How it was run: as §1

[3] = compound: CC(C)C1=C2N=C(C=C(N2N=C1)NCC3=CC=CC=C3)NCCCCCCN
How it was run: as §1

[4] = compound: CC1=C(C(CC(=O)N1)C2=CC=C(C=C2)C(F)(F)F)C(=O)NC3=C(C=C4C(=C3)C=NN4)F
How it was run: as §1

[5] = compound: CC1=C(C2=C(C=C1)C(=O)C3=CC=CC=C3N2CCCN)C
How it was run: as §1

[6] = compound: CC1=C(C=C(C=C1)NC(=O)C2=CC(=CC=C2)C(C)(C)C#N)NC3=CC4=C(C=C3)N=CN(C4=O)C
How it was run: as §1

[7] = compound: CC1=C(C=C(C=C1)NC(=O)C2=CC(=CC=C2)N(C)C)NC(=O)C3=CC=C(C=C3)O
How it was run: as §1

[8] = compound: CC1=CC=C(C=C1)SC2=C3C=C(SC3=CN=C2)C(=O)N
How it was run: as §1

Chain of UniProt P42330 (P42330 whole entry, looked up): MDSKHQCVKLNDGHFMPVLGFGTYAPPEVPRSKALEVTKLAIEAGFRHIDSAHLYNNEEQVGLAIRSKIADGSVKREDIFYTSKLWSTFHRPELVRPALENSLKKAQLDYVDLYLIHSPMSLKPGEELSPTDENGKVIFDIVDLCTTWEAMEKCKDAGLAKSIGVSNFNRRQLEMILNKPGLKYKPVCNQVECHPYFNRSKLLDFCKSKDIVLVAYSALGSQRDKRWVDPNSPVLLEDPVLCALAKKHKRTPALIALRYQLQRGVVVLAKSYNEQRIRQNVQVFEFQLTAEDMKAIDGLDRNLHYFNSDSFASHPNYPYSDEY
Chain of UniProt Q13155 (Q13155 whole entry, looked up): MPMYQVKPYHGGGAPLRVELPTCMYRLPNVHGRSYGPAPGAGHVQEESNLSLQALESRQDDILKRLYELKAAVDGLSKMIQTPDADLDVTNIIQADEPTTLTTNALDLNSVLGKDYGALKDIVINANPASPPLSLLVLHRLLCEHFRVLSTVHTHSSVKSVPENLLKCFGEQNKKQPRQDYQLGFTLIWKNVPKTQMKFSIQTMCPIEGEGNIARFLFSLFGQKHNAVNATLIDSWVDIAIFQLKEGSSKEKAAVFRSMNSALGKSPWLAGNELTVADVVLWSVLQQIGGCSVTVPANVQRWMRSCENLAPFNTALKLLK
Chain of UniProt O43182 (O43182 whole entry, looked up): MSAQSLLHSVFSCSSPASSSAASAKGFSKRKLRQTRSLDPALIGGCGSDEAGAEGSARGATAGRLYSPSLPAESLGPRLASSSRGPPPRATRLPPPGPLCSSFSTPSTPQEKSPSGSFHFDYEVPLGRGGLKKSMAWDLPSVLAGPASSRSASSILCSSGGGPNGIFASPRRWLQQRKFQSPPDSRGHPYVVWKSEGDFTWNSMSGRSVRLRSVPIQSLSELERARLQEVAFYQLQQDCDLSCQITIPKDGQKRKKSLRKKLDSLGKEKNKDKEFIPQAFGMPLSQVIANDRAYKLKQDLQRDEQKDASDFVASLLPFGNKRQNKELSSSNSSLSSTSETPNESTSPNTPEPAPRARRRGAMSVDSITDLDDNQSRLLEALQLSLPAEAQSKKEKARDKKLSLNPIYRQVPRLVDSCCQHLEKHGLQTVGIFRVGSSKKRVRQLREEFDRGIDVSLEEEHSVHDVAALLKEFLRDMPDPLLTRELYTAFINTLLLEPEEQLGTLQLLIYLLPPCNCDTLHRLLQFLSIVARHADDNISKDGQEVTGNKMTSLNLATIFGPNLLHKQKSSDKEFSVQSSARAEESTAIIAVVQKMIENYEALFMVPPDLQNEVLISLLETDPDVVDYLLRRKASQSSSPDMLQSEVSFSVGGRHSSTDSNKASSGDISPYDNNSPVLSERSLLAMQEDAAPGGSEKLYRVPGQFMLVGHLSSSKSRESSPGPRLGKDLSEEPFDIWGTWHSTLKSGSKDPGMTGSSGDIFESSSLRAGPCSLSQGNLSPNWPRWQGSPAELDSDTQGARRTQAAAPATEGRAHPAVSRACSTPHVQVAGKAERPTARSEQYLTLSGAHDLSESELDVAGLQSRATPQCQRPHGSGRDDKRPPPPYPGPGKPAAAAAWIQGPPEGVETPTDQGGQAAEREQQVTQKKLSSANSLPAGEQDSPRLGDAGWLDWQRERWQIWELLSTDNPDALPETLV
Chain of UniProt Q9NWX5 (Q9NWX5 whole entry, looked up): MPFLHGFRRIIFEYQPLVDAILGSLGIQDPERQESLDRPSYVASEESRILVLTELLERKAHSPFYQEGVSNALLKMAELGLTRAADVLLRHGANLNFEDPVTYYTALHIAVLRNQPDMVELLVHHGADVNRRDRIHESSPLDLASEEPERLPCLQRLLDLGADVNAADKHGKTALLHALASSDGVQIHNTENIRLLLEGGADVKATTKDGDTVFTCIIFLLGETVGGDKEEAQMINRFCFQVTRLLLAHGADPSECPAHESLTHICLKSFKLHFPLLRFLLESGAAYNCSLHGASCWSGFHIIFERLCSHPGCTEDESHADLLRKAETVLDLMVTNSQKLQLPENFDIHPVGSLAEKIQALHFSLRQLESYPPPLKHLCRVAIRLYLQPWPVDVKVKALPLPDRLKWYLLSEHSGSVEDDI
Chain of UniProt Q01432 (Q01432 whole entry, looked up): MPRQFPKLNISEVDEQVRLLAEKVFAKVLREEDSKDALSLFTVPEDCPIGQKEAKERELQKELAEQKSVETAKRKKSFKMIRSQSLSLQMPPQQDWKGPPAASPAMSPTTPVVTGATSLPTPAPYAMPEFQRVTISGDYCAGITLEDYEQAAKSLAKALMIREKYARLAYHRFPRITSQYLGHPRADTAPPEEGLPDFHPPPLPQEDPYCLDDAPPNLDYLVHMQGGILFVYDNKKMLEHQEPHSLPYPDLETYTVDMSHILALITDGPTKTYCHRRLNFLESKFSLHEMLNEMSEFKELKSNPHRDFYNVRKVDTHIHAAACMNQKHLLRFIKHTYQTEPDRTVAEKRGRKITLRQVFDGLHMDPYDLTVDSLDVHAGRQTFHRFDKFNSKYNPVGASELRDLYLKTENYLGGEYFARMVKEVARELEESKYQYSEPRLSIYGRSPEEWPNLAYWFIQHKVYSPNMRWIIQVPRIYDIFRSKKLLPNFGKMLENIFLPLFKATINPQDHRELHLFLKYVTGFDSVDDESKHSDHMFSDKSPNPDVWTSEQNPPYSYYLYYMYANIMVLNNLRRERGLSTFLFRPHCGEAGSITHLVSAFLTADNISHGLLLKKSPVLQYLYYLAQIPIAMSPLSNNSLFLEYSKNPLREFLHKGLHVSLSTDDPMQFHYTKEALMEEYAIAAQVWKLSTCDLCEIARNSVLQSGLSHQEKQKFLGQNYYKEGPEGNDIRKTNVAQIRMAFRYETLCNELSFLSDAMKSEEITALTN
Chain of UniProt P42331 (P42331 whole entry, looked up): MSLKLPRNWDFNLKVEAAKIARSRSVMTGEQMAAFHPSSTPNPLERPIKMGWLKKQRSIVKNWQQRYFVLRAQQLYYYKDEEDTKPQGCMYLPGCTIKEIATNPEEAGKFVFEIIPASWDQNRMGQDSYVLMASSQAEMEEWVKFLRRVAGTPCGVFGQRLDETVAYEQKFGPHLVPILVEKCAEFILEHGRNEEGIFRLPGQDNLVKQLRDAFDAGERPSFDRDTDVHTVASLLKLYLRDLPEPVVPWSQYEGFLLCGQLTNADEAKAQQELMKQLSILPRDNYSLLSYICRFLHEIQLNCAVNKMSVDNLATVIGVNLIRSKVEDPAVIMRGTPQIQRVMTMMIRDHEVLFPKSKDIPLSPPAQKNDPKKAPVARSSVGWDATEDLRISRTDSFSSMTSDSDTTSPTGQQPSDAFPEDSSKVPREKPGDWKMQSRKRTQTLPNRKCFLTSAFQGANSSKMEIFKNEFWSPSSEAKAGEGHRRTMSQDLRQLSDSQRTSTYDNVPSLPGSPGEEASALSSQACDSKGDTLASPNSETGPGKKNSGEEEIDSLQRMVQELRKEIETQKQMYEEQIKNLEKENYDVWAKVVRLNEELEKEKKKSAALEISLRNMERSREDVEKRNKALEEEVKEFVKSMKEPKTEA
Chain of UniProt Q9NRW3 (Q9NRW3 whole entry, looked up): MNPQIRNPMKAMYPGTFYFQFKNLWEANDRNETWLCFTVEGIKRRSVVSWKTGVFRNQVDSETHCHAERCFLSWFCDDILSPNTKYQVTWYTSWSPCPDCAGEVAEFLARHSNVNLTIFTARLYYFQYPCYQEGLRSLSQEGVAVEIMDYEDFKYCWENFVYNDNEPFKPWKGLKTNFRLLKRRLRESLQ
Chain of UniProt Q02252 (Q02252 whole entry, looked up): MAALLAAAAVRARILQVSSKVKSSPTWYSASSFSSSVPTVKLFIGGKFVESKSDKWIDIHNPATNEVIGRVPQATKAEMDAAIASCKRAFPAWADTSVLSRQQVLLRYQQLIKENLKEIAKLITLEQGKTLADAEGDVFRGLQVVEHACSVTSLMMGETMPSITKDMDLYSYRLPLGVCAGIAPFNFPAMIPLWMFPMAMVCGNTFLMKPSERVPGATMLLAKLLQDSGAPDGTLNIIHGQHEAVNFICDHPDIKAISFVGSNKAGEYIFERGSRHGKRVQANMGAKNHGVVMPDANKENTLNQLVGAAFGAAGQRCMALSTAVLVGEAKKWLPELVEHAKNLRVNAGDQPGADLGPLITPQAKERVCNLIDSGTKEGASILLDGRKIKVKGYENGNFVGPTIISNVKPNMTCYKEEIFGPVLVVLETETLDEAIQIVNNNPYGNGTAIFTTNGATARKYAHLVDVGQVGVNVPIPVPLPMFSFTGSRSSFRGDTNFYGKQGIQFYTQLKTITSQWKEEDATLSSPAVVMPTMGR
Chain of UniProt Q9UG63 (Q9UG63 whole entry, looked up): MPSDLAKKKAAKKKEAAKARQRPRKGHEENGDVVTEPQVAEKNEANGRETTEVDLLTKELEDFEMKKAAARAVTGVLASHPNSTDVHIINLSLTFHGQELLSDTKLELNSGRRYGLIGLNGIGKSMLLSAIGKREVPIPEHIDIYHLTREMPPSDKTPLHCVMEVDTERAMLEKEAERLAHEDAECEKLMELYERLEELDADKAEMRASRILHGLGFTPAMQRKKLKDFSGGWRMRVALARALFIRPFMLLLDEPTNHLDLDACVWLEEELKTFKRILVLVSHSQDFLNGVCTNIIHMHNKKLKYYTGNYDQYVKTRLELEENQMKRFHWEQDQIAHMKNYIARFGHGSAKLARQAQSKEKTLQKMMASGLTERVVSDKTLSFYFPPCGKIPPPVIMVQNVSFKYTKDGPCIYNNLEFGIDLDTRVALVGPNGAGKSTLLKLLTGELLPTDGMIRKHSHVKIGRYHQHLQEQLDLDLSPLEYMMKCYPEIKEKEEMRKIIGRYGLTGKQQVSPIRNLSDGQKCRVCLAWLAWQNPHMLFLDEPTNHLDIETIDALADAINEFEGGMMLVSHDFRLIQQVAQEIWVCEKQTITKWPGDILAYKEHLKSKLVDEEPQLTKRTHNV
Chain of UniProt P07311 (P07311 whole entry, looked up): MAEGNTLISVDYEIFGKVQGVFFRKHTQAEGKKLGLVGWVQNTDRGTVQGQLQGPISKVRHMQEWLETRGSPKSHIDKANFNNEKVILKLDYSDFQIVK

Target | log2 fold change (ibrutinib) | log2 fold change [1] | log2 fold change (ralimetinib) | log2 fold change [2] | log2 fold change [3] | log2 fold change [4] | log2 fold change [5] | log2 fold change [6] | log2 fold change [7] | log2 fold change [8]
AGL (UniProt P35573) | -0.007 | 0.01 | 0.048 | 0.018 | -0.006 | -0.004 | 0.021 | -0.017 | 0 | 0.027
AP5B1 (UniProt Q2VPB7) | 0.112 | -0.037 | -0.04 | -0.072 | 0.011 | 0.021 | -0.067 | -0.08 | 0.036 | -0.006
ARHGEF1 (UniProt M0QZR4) | -0.009 | -0.001 | 0.009 | -0.008 | 0.019 | -0.015 | 0.007 | 0.002 | 0.015 | 0.005
ASNS (UniProt P08243) | 0.012 | 0.015 | -0.014 | 0.012 | 0.052 | -0.017 | 0.04 | 0.016 | 0.014 | 0.047
ALDH18A1 (UniProt P54886) | 0.006 | 0.007 | 0.021 | -0.015 | -0.001 | -0.02 | 0.001 | 0.022 | 0.016 | -0.018
ADD1 isoform 3 (UniProt P35611) | -0.006 | -0.009 | 0 | -0.01 | -0.005 | 0.007 | -0.038 | 0.005 | -0.009 | -0.019
AKR1C2 (UniProt P52895) | 0.031 | 0.021 | -0.043 | -0.035 | 0.025 | -0.025 | 0.038 | -0.013 | 0.018 | 0.019
ACIN1 isoform 5 (UniProt Q9UKV3) | -0.004 | -0.015 | -0.011 | -0.028 | -0.021 | -0.024 | -0.001 | -0.042 | 0.003 | -0.016
ASB6 (UniProt Q9NWX5) | -0.04 | -0.087 | 0.027 | -0.013 | 0.001 | -0.13 | -0.007 | 0.055 | -0.052 | 0.01
ALDH1B1 (UniProt P30837) | 0.008 | 0.086 | 0.019 | 0.02 | 0.056 | -0.024 | -0.005 | -0.018 | -0.014 | -0.018
AMPD3 isoform 4 (UniProt Q01432) | 0.05 | 0.001 | 0.037 | -0.041 | -0.019 | -0.029 | 0.011 | 0.006 | -0.004 | -0.005
AKR1C3 (UniProt P42330) | -0.033 | 0.016 | -0.028 | -0.003 | -0.039 | 0.011 | 0.247 (active) | 0.02 | -0.035 | 0.001
AGO4 (UniProt Q9HCK5) | 0.034 | -0.035 | 0.022 | -0.011 | -0.049 | 0.025 | 0.05 | 0 | -0.013 | -0.024
ABHD17A isoform 2 (UniProt Q96GS6) | -0.03 | 0.011 | 0.039 | -0.035 | 0.032 | -0.042 | -0.065 | -0.023 | -0.097 | -0.098
ACTG1 (UniProt I3L4N8) | 0.191 | 0.053 | -0.019 | 0.065 | -0.184 | 0.038 | -0.677 (active) | -0.181 | -0.006 | 0.033
AKAP8 (UniProt O43823) | 0 | -0.019 | -0.039 | -0.084 | -0.009 | 0.076 | -0.056 | -0.158 | 0.016 | -0.03
ANAPC7 (UniProt Q9UJX3) | -0.007 | 0.002 | 0.015 | -0.009 | 0.001 | 0.01 | 0.002 | 0.022 | 0.023 | 0.01
AIP (UniProt O00170) | 0.019 | -0.004 | -0.022 | -0.003 | -0.012 | -0.011 | -0.017 | 0.011 | 0 | -0.023
ARHGEF2 (UniProt Q92974) | 0.028 | -0.003 | 0.043 | 0.005 | 0.014 | 0.008 | -0.034 | 0.047 | 0.018 | 0.01
ACYP1 (UniProt P07311) | 0.056 | 0.027 | 0 | -0.024 | -0.011 | -0.021 | 0.015 | -0.013 | -0.024 | 0.021
ARHGAP6 (UniProt O43182) | 0.081 | -0.008 | -0.018 | -0.038 | -0.017 | 0.101 | -0.007 | 0.002 | 0.01 | -0.018
AK2 (UniProt P54819) | 0.054 | -0.022 | -0.013 | 0.027 | 0.018 | -0.018 | 0.003 | -0.018 | -0.031 | -0.024
ABCF2 isoform 2 (UniProt Q9UG63) | -0.012 | 0.013 | 0.059 | 0.003 | 0.01 | 0.007 | -0.008 | -0.013 | 0.021 | 0.012
AIMP2 (UniProt Q13155) | 0 | 0.013 | 0.044 | 0.015 | 0.044 | 0.002 | 0.018 | -0.005 | 0.019 | 0.028
ARHGAP25 isoform 4 (UniProt P42331) | 0.016 | 0.036 | 0.026 | -0.003 | -0.026 | 0.064 | -0.014 | 0.117 | 0.059 | -0.006
ALDH6A1 (UniProt Q02252) | 0.128 | -0.006 | -0.064 | -0.043 | 0.008 | -0.088 | -0.191 | 0.025 | -0.066 | -0.02
APOBEC3C (UniProt Q9NRW3) | -0.024 | -0.047 | 0.005 | -0.051 | -0.01 | 0 | -0.025 | 0.046 | 0.019 | -0.01
